Source: PubChem (National Center for Advancing Translational Sciences (NCATS))
Hits are enriched below; roughly 11% of the tested compounds scored in any of these assays.
FLuc inh-1 – Firefly luciferase inhibition profiling of diverse chemical library using quantitative high-throughput screening; purified P. pyralis luciferase, luminescence, biochemical; Potency, µM (titrated, usually from 115 µM), actives largely listed as inhibitors; hit rate 2.5% among 76,000; AID 1347043, 2019; note: % is set by controls: 0 for no effect and ±100 for the full control effect; nearly all actives have a fitted effect of over 65% in size
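Biochemical qHTS: compound (6-point titration) added to 10uM D-luciferin plus 10uM ATP in Tris acetate pH 7.5 buffer with Mg, Tween-20 and BSA, then purified enzyme at 10nM; light output imaged.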
NPR1 antag – Natriuretic polypeptide receptor (hNpr1) antagonism - Primary qHTS. Atrial natriuretic peptide receptor 1 (Homo sapiens), P16066. HEK293 hNpr1 GloSensor cGMP, ANP-stimulated luminescence. Potency, µM (top dose mostly 46.3 µM), for inactives: at the highest dose activity change, negative = inhibition, actives largely listed as inhibitors. hit rate 1.6% among 76,000. AID 1347048, 2019; calls by dose curve; note: % is set by controls: 0 for no effect and ±100 for the full control effect; nearly all actives have a fitted effect of over 60% in size
Target sequence (P16066 whole entry, looked up): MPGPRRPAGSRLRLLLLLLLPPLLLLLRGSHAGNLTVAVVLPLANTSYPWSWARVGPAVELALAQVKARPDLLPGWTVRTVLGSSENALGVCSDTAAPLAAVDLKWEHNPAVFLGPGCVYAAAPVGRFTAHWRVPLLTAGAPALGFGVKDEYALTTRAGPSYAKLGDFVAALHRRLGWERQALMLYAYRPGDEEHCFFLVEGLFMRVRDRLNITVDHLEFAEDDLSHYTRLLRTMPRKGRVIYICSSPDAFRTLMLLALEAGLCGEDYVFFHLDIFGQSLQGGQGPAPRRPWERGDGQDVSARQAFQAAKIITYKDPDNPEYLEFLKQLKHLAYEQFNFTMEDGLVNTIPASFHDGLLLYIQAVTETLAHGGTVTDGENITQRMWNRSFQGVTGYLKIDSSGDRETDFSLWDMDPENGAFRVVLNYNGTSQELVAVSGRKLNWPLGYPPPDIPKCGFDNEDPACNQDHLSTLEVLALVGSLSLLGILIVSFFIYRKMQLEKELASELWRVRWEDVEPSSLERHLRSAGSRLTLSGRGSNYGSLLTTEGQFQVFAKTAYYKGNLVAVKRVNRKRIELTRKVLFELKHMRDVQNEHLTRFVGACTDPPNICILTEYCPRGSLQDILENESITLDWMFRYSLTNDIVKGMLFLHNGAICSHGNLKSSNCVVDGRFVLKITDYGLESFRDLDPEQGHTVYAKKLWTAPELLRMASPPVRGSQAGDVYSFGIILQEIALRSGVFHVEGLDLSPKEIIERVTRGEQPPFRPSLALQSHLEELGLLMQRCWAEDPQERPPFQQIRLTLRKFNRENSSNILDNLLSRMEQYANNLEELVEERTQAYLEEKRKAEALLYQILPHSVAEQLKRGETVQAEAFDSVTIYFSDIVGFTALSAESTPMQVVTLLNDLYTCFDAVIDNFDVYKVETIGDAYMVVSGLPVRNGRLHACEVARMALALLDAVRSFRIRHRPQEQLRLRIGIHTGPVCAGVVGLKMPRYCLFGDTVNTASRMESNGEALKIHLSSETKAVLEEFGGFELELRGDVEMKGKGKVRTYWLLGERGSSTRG
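Compound pre-incubated 30 min at room temperature on GloSensor-loaded HEK293 cells stably carrying hNpr1 and the pGS-40F cGMP biosensor. Stimulation uses hNppA at 0.1 nM final; luminescence is taken at baseline and 20 min post-agonist.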
HEK cytotox – Cytotoxic Profiling in HEK 293 Cell Line of Diverse Libraries Using Quantitative High-Throughput Screening | hit rate 6.6% among 94,000 | HEK 293 viability, ATP luminescence (CellTiter-Glo), 48-72 h | Potency, µM (doses to about 115 µM), for inactives: top-dose activity change, negative = cytotoxicity, hits mostly inhibitors; note: % is set by controls: 0 for no effect and ±100 for the full control effect; nearly all actives have a fitted effect of over 60% in size
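250 HEK 293 cells/well; compound by pintool; incubated 48 or 72 hr at 37 degree Celsius; CellTiter-Glo added, 10 min RT, luminescence imaged.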
3T3 cytotox – Cytotoxic Profiling in NIH 3T3 Cell Line of Diverse Libraries Using Quantitative High-Throughput Screening. NIH 3T3 viability, CellTiter-Glo ATP luminescence, 48-72 h. Potency, µM (highest dose often 96.7 µM), inactives show top-dose activity change, negative = cytotoxicity, hits mostly inhibitors. AID 1345082, 2018. hit rate 4.3% among 94,000; note: % is set by controls: 0 for no effect and ±100 for the full control effect; nearly all actives have a fitted effect of over 55% in size
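Cytotoxicity is measured as loss of cellular ATP: NIH 3T3 cells (400/well) are exposed to compound for 48 or 72 hr at 37 °C, then CellTiter-Glo luminescence is imaged after 10 min at room temperature.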
FLuc SDR -ATP – Firefly luciferase (FLuc-C-HiBiT) SDR gain of signal screen - without ATP | hit rate 7.8% among 1,300 | shares compounds with FLuc inh-1 | Purified FLuc-C-HiBiT, Nano-Glo HiBiT luminescence, no ATP | AID 1963318, 2024 | Potency, µM (doses to about 32.7 µM), inactives show at the highest dose activation (signal gain), hits mostly activators; note: nearly all actives have a fitted effect of over 55% in size
FLuc SDR ATP – Firefly luciferase (FLuc-C-HiBiT) SDR gain of signal screen - plus ATP | AID 1963319, 2024 | shares compounds with FLuc inh-1 | purified FLuc-C-HiBiT + ATP, HiBiT complementation luminescence | hit rate 8.7% among 1,300 | Potency, µM (doses to about 32.7 µM), without a hit: top-dose activation (gain of signal), hits mostly activators;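 note: signal reports ligand binding via conformational change of the enzyme rather than luciferase catalysis; % of control where 0% means no effect; nearly all actives have a fitted effect of over 55% in size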
FLuc inh-2 – Firefly luciferase (FLuc-C-HiBiT) enzymatic inhibition screen - Functional assay; shares compounds with FLuc inh-1; purified FLuc-C-HiBiT enzyme, luciferin luminescence; Potency, µM (top dose mostly 32.7 µM), for the others: top-dose activity change, negative = inhibition, most hits filed as inhibitors; hit rate 42% among 1,300; AID 1963320, 2024; note: % is set by controls: 0 for no effect and ±100 for the full control effect; nearly all actives have a fitted effect of over 70% in size
Starred values were filed as active, the others as inactive; i = inactive; ? = inconclusive; · = not tested or not shown; [ ] = remark or other dose. Unless noted, calls come from the whole dose curve; as a rule, active = well fitted curve in the direction sought with a large enough effect; inconclusive = small, poorly fitted or top-dose-only effect, or another doubt; inactive = no such curve, though single readings can be large; an effect the other way counts as inactive or inconclusive. Potency is the fitted concentration of half-maximal effect.

SMILES	FLuc inh-1	NPR1 antag	HEK cytotox	3T3 cytotox	FLuc SDR -ATP	FLuc SDR ATP	FLuc inh-2
Cc1cccc(C)c1N1CC(OCc2cccc(C(=O)O)c2)c2ccccc2[S+]1(=O)[O-] (stereo not drawn)	·	·	-4%	?	·	·	·
O=C(Nc1nc2ccccc2s1)c1ccc2c(c1)OCCN(CCC(F)(F)F)C2	13µM*	?	20µM*	?	13%[49.3 µM]	10%[49.3 µM]	?
CN1CCN(c2cc(=O)c3ccnc(Nc4ccccn4)c3o2)CC1	i	1%[70.6 µM]	-6%[172 µM]	?	·	·	·
COc1ccc(C(=O)NC2CCN(c3nccc(Nc4ccccc4F)n3)CC2)cc1	·	·	?	-36%	·	·	·
CCn1cc(-c2ccc(Cl)cc2)cc1C(=O)O	?	1%	-9%	-21%	13%	11%	-10%
CC(=O)c1cccc(NC(=O)Cn2c(-c3ccccc3)nc(C)cc2=O)c1	i	-2%	?	-12%	·	·	·
CS(=O)(=O)N1CCCC1c1noc(CCC(=O)N2CCCCCC2)n1 (stereo not drawn)	·	·	4%	-12%	·	·	·
Cn1cc(CN2CCCC(COc3ccccc3C(=O)N3CCCCC3)C2)c2ccccc21 (stereo not drawn)	i	-18%	?	?	·	·	·
CN(C(=O)c1ccc(Cl)nc1)C1CCc2ccccc21 (stereo not drawn)	i	-4%[70.6 µM]	?	-20%[138 µM]	·	·	·
COc1ccc(-c2noc([C@@H]3C[C@@H](O)CN3Cc3cc4ccccc4o3)n2)cc1	5µM*	?	-11%[172 µM]	-9%[174 µM]	18%[49.3 µM]	?	16µM*
COc1ccc(C)cc1NC(=O)C1CCN(C(=O)c2ncn3c2COC(c2ccc(F)cc2)C3)CC1 (stereo not drawn)	7.1µM*	-25%	-13%	-9%	12%	?	?
O=C(O)C1(CCc2ccccc2)CCCN(c2ncnc3nc[nH]c23)C1 (stereo not drawn)	i	2%	-13%	3%	14%	10%	1%
Cc1c(NC(=O)c2ccc(I)o2)cccc1-c1nc2ccccc2s1	·	·	·	·	27%	13%	7µM*
Cn1ncc2c(C(=O)Nc3cccc(F)c3)cc(-c3cccc(C(F)(F)F)c3)nc21	·	·	-6%	1%	·	·	·
CN(Cc1cccnc1)c1ccc(-c2nc(COc3ccccc3)no2)cn1	7.9µM*	10µM*	25µM*	?	18%	18%	?
COc1ccc(Cn2c(C3CCN(C(=O)c4ccc(Cl)cc4)CC3)n[nH]c2=O)cc1	i	-4%	-1%	-13%	·	·	·
COCC(=O)N(C1CCOCC1)C1CCN(C(=O)Cc2ccc(OC)cc2)CC1	i	2%	18%	-2%	·	·	·
CN(C)c1ccc(-c2noc([C@@H]3CCCN3Cc3cnc4ccccc4c3)n2)cn1	14µM*	14µM*	?	?	14%[49.3 µM]	11%[49.3 µM]	-2%[49.3 µM]
COCCN1CC2CN(C(=O)Nc3ccc4c(c3)OCCO4)CC(C1)O2	·	·	-31%	-23%	·	·	·
Cc1ccc(C(=O)Nc2cccc(-c3ccc(N4CCN(C)CC4)nn3)c2)cc1C	6.3µM*	-22%	?	25µM*	?	?	3.9µM*
O=C(NCc1ccc(F)cc1)c1c(-c2ccccc2)cc(=O)n2c1CCCC2	·	·	-20%	?	·	·	·
Cc1ccc(NC(=O)C2CCN(C(=O)c3ncn4c3COC(c3ccc(F)cc3)C4)CC2)c(F)c1 (stereo not drawn)	13µM*	-2%	-1%	i	15%	?	?
C[S+](=O)([O-])N1CCCC(C(=O)N2CCCC2c2nc3ccncc3[nH]2)C1 (stereo not drawn)	·	·	-5%	-19%	·	·	·
C[C@@H]1C(=O)O[C@H]2[C@H]1CC[C@@]1(C)Cc3sc(NCCc4ccccn4)nc3[C@@H](C)[C@H]21	4.5µM*	?	35µM*	?	?	17%[49.3 µM]	16µM*
c1ccc(-c2noc(-c3nc(C4CC4)no3)n2)cc1	2.5µM*	?	?	-6%	17%	19%	?
SMILES	FLuc inh-1	NPR1 antag	HEK cytotox	3T3 cytotox	FLuc SDR -ATP	FLuc SDR ATP	FLuc inh-2
COc1cccc(CN2C[C@@H]3C(=O)N(CCN4CCc5ccccc5C4)C(=O)[C@@H]3C2)c1	i	-8%	?	-25%	·	·	·
O=C(c1ccsc1)N1CC[C@@H]2COCCN(Cc3ccncc3)[C@@H]2C1	·	·	-14%	-33%	·	·	·
O=C1NCc2ccccc2CC12CCCN(CC1=CCCCC1)C2 (stereo not drawn)	·	·	?	-7%	·	·	·
COc1ccc(CC(=O)Nc2ccc(-c3nc4ccccc4s3)cc2Cl)cc1OC	·	·	·	·	15%	11%	-19%
COc1cccc(Nc2ncc3c(n2)C(C)(C(=O)N2CCN(c4ccccn4)CC2)CC3)c1 (stereo not drawn)	i	0%	?	-27%	·	·	·
CCOc1ccc2nc(NC(=O)c3ccccc3)sc2c1	·	·	·	·	?	?	0.88µM*
Cn1ccc2c(C(=O)NCc3cccnc3)nc(-c3ccc(N4CCOCC4)cc3)cc21	14µM*	-11%[70.6 µM]	112µM*	?	15%[49.3 µM]	11%[49.3 µM]	?
Cc1cc(F)ccc1NC(=O)c1csc2c1CCC(C)C2 (stereo not drawn)	·	·	·	·	26%	20%	?
CNC(=O)c1cccc(-c2cnc(NC(=O)c3cn(C)cn3)c3c2CCO3)c1	·	·	·	·	23%[49.3 µM]	?	?
O=C(N1CCCC1c1nc(CCOc2ccc(F)cc2)no1)C1(c2ccccc2)CC1 (stereo not drawn)	i	-25%	?	?	·	·	·
CNC(=O)N1CCC(Cc2nncn2C(C)C)C1 (stereo not drawn)	i	-7%	3%	-10%	·	·	·
